Here are results for twelve compounds from PubChem BioAssay (EPA / NIEHS).

Records with an inconclusive call do not appear. The source made the active and inactive calls. How the source made its calls: active means hit-call score of the fitted dose curve at least 0.9, where 1 is the maximum; inconclusive means response in the unintended direction; inactive means score below 0.9.

This assay deals with frog Estrogen Receptor (ESR1), gene 398734. Kind of assay: ATG_frER1_XSP1: Attagene TRANS-FACTORIAL Multi-Species (XSP1) HepG2 Assay for frog Estrogen Receptor (ESR1) (AID 2283777). As for the experimental part: ATG_XSP1_multi-species_TRANS is a cell-based, multiplexed assay created by modifying the existing Attagene TRANS-FACTORIAL system to include a panel of nuclear receptors from some or all the following species: human (Homo sapiens), mouse (Mus musculus), frog (Xenopus laevis), zebrafish (Danio rerio), chicken (Gallus gallus), and turtle (Chrysemys picta). The ECOTOX-FACTORIAL format uses HepG2, a human liver cell line, with measurements taken at 24 hours after chemical dosing in a 24-well plate. Xsp1 included 3 nM 6-alpha-fluorotestosterone to partially stimulate the androgen receptor.ATG_frER1_XSP1 is one of 29 assay components measured or calculated from the ATG_XSP1_multi-species_TRANS assay. It is designed to make measurements of mRNA induction, a form of inducible reporter, as detected with fluorescence intensity signals by Reverse transcription polymerase chain reaction (RT-PCR) and Capillary electrophoresis technology.The assay endpoint ATG_frER1_XSP1 was analyzed in the positive analysis fitting direction relative to DMSO as the negative control and baseline of activity. Using a type of inducible reporter, measures of mRNA for gain-of-signal activity can be used to understand the reporter gene at the transcription factor-level as they relate to the gene ER. Furthermore, this assay endpoint can be referred to as a primary readout, because this assay has produced multiple assay endpoints where this one serves a reporter gene function. To generalize the intended target to other relatable targets, this assay endpoint is annotated to the nuclear receptor intended target family, where the subfamily is steroidal.
Human liver HepG2 cells are transiently transfected with multiple reporter transcription units (MRTUs) in 6-well plates using FuGene 6 reagent (Roche; 3 ml FuGene/1 mg DNA). The MRTU constructs are regulated by a cis-regulating element (promoter). […] A major difference between the CIS and TRANS system is that in CIS activities of endogenous TFs are measured, whereas the TRANS assay evaluates changes in activities of exogenous, chimeric NR-Gal4 proteins. […] At the end of 24 hour incubation, total RNA was isolated using TriZol reagent (Invitrogen). The isolated RNA is then reverse-transcribed using oligo(dT) primer and Mo-MLV reverse transcriptase (Invitrogen) with DNAse I (Ambion) treatment for 30 min. The one-tenth of the produced cDNA was amplified by PCR using Taq DNA polymerase (Invitrogen) and two reporter sequence-specific primers. The PCR products were fluorescently labeled by primer extension with 6-arboxyfluorescein (6-FAM) 5'-labeled reporter sequence-specific primer (2 min at 95 C, 20 s at 68 C and 10 min at 72 C) and these products were digested with 5U of HpaI (New England Biolabs) for 2h at 37 C. The fragments were purified using Qiaquick PCR columns (Qiagen), analyzed on an ABI 3130xL genetic analyzer (Applied Biosystems) with peak positions identified by using a set of X-rhodamine (ROX)-labeled MapMarker1000 molecular weight standards (BioVentures). The raw capillary electrophoresis data was processed using Attagraph software (Attagene).
For the compound `C#CCOS(=O)OC1CCCCC1Oc1ccc(C(C)(C)C)cc1` (configuration not stated), the outcome was inactive.
Same read-out and setting: the same measure for `CCCCC(CC)COC(=O)c1ccccc1C(=O)OCC(CC)CCCC` (configuration not stated): “inactive”.
For orientation: AC50 means the concentration at which the activity in the assay is half-maximal. Regarding `CC(C)Oc1cc(-n2nc(C(C)(C)C)oc2=O)c(Cl)cc1Cl`, the AC50 is 7.92 µM (active).
Turning to `CCCC1COC(Cn2cncn2)(c2ccc(Cl)cc2Cl)O1` (configuration not stated), the outcome was inactive.
As to `COC(=O)N(OC)c1ccccc1COc1ccn(-c2ccc(Cl)cc2)n1`, the compound was classed as inactive.
The same measure, in the same setting: the same measure for `CC(C)(C)c1ccc(CSc2cnn(C(C)(C)C)c(=O)c2Cl)cc1`: “inactive”.
Consider `COc1ccc(C(c2ccc(OC)cc2)C(Cl)(Cl)Cl)cc1`, for which the AC50 was 0.368 µM (active).
Regarding `CCCCOC(=O)c1ccccc1C(=O)OCCCC`, the outcome was inactive.
On the same count and under the same terms, the same measure for `C=CC1(C)OC(=O)N(c2cc(Cl)cc(Cl)c2)C1=O` (configuration not stated): “inactive”.
With `COP(=S)(OC)Oc1nc(Cl)c(Cl)cc1Cl`, the AC50 is 31 µM (active).
Still for that read-out and setting: the same measure for `CCCN(CCC)c1c([N+](=O)[O-])cc(S(N)(=O)=O)cc1[N+](=O)[O-]`: 12.7 µM (active); for `CON(C)C(=O)Nc1ccc(Cl)c(Cl)c1`: 10.4 µM (active).
